Reference: PubChem BioAssay (NCI)
Compounds without any hit were thinned out: in the full panel of roughly 79,000, 15% have a hit. Values without a mark were called inactive. Activity calls are given as the source filed them. Rule as the data show it: active = growth inhibition above about 70%; inactive = the rest.

Tests used:
[1] = NCI Yeast Anticancer Drug Screen. Data for the wt1 strain (AID 149);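 also: 0% = growth of vehicle-treated wt1 cultures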; settings: S. cerevisiae wt1 strain (SPY 50644) growth inhibition, stronger effect = higher value
Outline: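 The wt1 strain was treated with compounds, and growth was compared with vehicle-treated cultures to give inhibition.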

[2] = NCI Yeast Anticancer Drug Screen. Data for the rad50EPP+ strain (AID 151);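 also: 0% = growth of vehicle-treated control cultures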; settings: S. cerevisiae rad50 mutant strain, stronger effect = higher value
Outline: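 One strain with a rad50 alteration (rad50EPP+) was compound-treated, its growth then compared to that of vehicle controls.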

[3] = NCI Yeast Anticancer Drug Screen. Data for the mgt1 strain (AID 153); settings: S. cerevisiae mgt1 mutant growth inhibition, stronger effect = higher value
Outline: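 After exposure of the mgt1 yeast mutant to compound, growth was measured and reported as inhibition compared with vehicle controls.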

[4] = NCI Yeast Anticancer Drug Screen. Data for the rad50 strain (AID 155);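 also: 0% = growth of vehicle-only cultures of the same strain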; settings: S. cerevisiae rad50 strain growth inhibition, stronger effect = higher value
Outline: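 Cells are treated with compound, grown, and their growth is then scored against vehicle-only cultures of the same repair-deficient yeast strain.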

[5] = NCI Yeast Anticancer Drug Screen. Data for the mec2-1 strain (AID 157); settings: S. cerevisiae mec2-1 strain, stronger effect = higher value
Outline: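 Test agents were screened against the mec2-1 yeast strain, with defined DNA repair or cell cycle alteration. Growth was scored as inhibition against vehicle-only controls.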

[6] = NCI Yeast Anticancer Drug Screen. Data for the rad14 strain (AID 159);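 also: 0% = growth of vehicle-treated control cultures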; settings: S. cerevisiae rad14 strain growth inhibition, stronger effect = higher value
Outline: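 Readout: yeast growth inhibition, referenced to vehicle-only cultures. Strain bears a defined alteration in DNA damage repair.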

[7] = NCI Yeast Anticancer Drug Screen. Data for the sgs1 mgt1 strain (AID 161);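 also: 0% = growth of cultures given vehicle only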; settings: S. cerevisiae sgs1 mgt1 strain, stronger effect = higher value
Outline: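 Read-out: growth inhibition vs vehicle controls. Cells: mutant yeast strain deficient in DNA damage repair.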

[8] = NCI Yeast Anticancer Drug Screen. Data for the CLN2oe strain (AID 163);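 also: 0% = growth of vehicle-only control cultures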; settings: S. cerevisiae CLN2oe strain, stronger effect = higher value
Outline: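 Here, growth inhibition in a cell-cycle-altered yeast strain after compound exposure was quantified against vehicle control growth.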

[9] = NCI Yeast Anticancer Drug Screen. Data for the cln2 rad14 strain (AID 165);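 also: 0% = growth equal to vehicle treated cultures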; settings: S. cerevisiae cln2 rad14 strain, stronger effect = higher value
Outline: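 Growth of compound-exposed yeast (cln2 rad14 genotype) measured and expressed as inhibition relative to vehicle.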

[10] = NCI Yeast Anticancer Drug Screen. Data for the bub3 strain (AID 167); settings: S. cerevisiae bub3 mutant strain, stronger effect = higher value
Outline: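 Part of a panel of yeast mutants defective in DNA damage repair or cell cycle regulation. Each strain is grown with compound, and inhibition is calculated relative to solvent-treated cultures.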

[11] = NCI Yeast Anticancer Drug Screen. Data for the wt2 strain (AID 169);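 also: 0% = growth of vehicle-treated yeast cultures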; settings: S. cerevisiae wt2 strain growth inhibition, stronger effect = higher value
Outline: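 Genetically defined yeast strains from a DNA-repair/cell-cycle panel were used. Compound-exposed yeast growth was measured, and the inhibition was calculated relative to vehicle treatment.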

[12] = NCI Yeast Anticancer Drug Screen. Data for the mlh1 strain (AID 171);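 also: 0% = growth of vehicle-treated control cultures of the same strain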; settings: S. cerevisiae mlh1 strain growth inhibition, stronger effect = higher value
Outline: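 Here the genetically defined yeast mutant is grown with each compound, and the extent to which its growth falls below that of vehicle-exposed cells is reported.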

[13] = NCI Yeast Anticancer Drug Screen. Data for the sgs1 strain (AID 173);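 also: 0% = growth of vehicle-only control cultures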; settings: S. cerevisiae sgs1 mutant, stronger effect = higher value
Outline: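 Relative growth inhibition, referenced to vehicle, was determined in a yeast strain with a defined alteration affecting DNA damage repair or cell cycle control after compound exposure.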

[14] = NCI Yeast Anticancer Drug Screen. Data for the mlh1 rad18 strain (AID 175); settings: S. cerevisiae mlh1 rad18 strain growth inhibition, stronger effect = higher value
Outline: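 In this whole-cell yeast screen, a strain with altered DNA damage repair is challenged with compound, and its growth is measured against matched vehicle-treated controls.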

[15] = NCI Yeast Anticancer Drug Screen. Data for the rad18 strain (AID 177); settings: S. cerevisiae rad18 mutant growth inhibition, stronger effect = higher value
Outline: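 Screen uses a yeast strain with a defined lesion in DNA damage repair; compound effect is read as loss of growth compared to untreated vehicle cultures.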

[16] = at 5.0 µM (retest, dose inferred, filed as 0.5)
[17] = at 50.0 µM (retest, dose inferred, filed as 5.0)

`c1cncc(C(Nc2cccc3cccnc23)Nc2cccc3cccnc23)c1` showed a growth inhibition ([1]; at 1.2 µM) of 0%, a growth inhibition ([1]; at 3.7 µM) of 0% and a growth inhibition ([1]; at 11.0 µM) of 1%. It also gave a growth inhibition ([1]; at 33.0 µM) of 2%, a growth inhibition ([1]; at 100.0 µM) of 0% and a growth inhibition ([2]; at 1.2 µM) of 1%. The growth inhibition ([2]; at 3.7 µM) was 14%, the growth inhibition ([2]; at 11.0 µM) was 31% and the growth inhibition ([2]; at 33.0 µM) was 47%. The growth inhibition ([2]; at 100.0 µM) was 55%, the growth inhibition ([3]; at 1.2 µM) was 4% and the growth inhibition ([3]; at 3.7 µM) was 1%. It also gave a growth inhibition ([3]; at 11.0 µM) of 3%, a growth inhibition ([3]; at 33.0 µM) of -70% and a growth inhibition ([3]; at 100.0 µM) of -45%. The growth inhibition ([4]; at 1.2 µM) was -103%, the growth inhibition ([4]; at 3.7 µM) was 52% and the growth inhibition [4, 16] was 25%. For the same molecule, the growth inhibition ([4]; at 11.0 µM) was 61%, the growth inhibition ([4]; at 33.0 µM) was 76% (active) and the growth inhibition [4, 17] was 44%. The growth inhibition ([4]; at 50.0 µM) was 75.8% (active), the growth inhibition ([4]; at 100.0 µM) was 81% (active) and the growth inhibition ([5]; at 1.2 µM) was 2%. It also gave a growth inhibition ([5]; at 3.7 µM) of 1%, a growth inhibition [5, 16] of -26% and a growth inhibition ([5]; at 11.0 µM) of 5%. It also gave a growth inhibition ([5]; at 33.0 µM) of 12%, a growth inhibition [5, 17] of -2% and a growth inhibition ([5]; at 50.0 µM) of 44.8%. For the same molecule, the growth inhibition ([5]; at 100.0 µM) was 15%, the growth inhibition ([6]; at 1.2 µM) was 0% and the growth inhibition ([6]; at 3.7 µM) was 9%. The growth inhibition ([6]; at 11.0 µM) was 15%, the growth inhibition ([6]; at 33.0 µM) was 25% and the growth inhibition ([6]; at 100.0 µM) was 47%. The growth inhibition [7, 16] was 28%, the growth inhibition [7, 17] was 53% and the growth inhibition ([7]; at 50.0 µM) was 54.4%. The growth inhibition ([8]; at 1.2 µM) was 6%, the growth inhibition ([8]; at 3.7 µM) was 3% and the growth inhibition ([8]; at 11.0 µM) was 3%. For the same molecule, the growth inhibition ([8]; at 33.0 µM) was 3%, the growth inhibition ([8]; at 100.0 µM) was 2% and the growth inhibition [9, 16] was 1%. For the same molecule, the growth inhibition [9, 17] was 6%, the growth inhibition ([9]; at 50.0 µM) was 27.9% and the growth inhibition ([10]; at 1.2 µM) was 1%. The growth inhibition ([10]; at 3.7 µM) was 4%, the growth inhibition [10, 16] was -10% and the growth inhibition ([10]; at 11.0 µM) was -7%. The growth inhibition ([10]; at 33.0 µM) was -11%, the growth inhibition [10, 17] was -12% and the growth inhibition ([10]; at 50.0 µM) was -13.8%. For the same molecule, the growth inhibition ([10]; at 100.0 µM) was -8%, the growth inhibition ([11]; at 1.2 µM) was 0% and the growth inhibition ([11]; at 3.7 µM) was 9%. The growth inhibition ([11]; at 11.0 µM) was 0%, the growth inhibition ([11]; at 33.0 µM) was 2% and the growth inhibition ([11]; at 100.0 µM) was -1%. It also gave a growth inhibition ([12]; at 1.2 µM) of 3%, a growth inhibition ([12]; at 3.7 µM) of 1% and a growth inhibition ([12]; at 11.0 µM) of 1%. It also gave a growth inhibition ([12]; at 33.0 µM) of 4%, a growth inhibition ([12]; at 100.0 µM) of 2% and a growth inhibition ([13]; at 1.2 µM) of 11%. For the same molecule, the growth inhibition ([13]; at 3.7 µM) was 39%, the growth inhibition ([13]; at 11.0 µM) was 59% and the growth inhibition ([13]; at 33.0 µM) was 64%. The growth inhibition ([13]; at 100.0 µM) was 62%, the growth inhibition [14, 16] was 25% and the growth inhibition [14, 17] was 40%. For the same molecule, the growth inhibition ([14]; at 50.0 µM) was 77.2% (active), the growth inhibition ([15]; at 1.2 µM) was 36% and the growth inhibition ([15]; at 3.7 µM) was 89% (active). The growth inhibition ([15]; at 11.0 µM) was 92% (active), the growth inhibition ([15]; at 33.0 µM) was 94% (active) and the growth inhibition ([15]; at 100.0 µM) was 94% (active).
